From PubChem BioAssay (NCI)
This is part of a sample that, as a whole, favours compounds with a hit. Of some 83,000 tested, about 20% had one in any assay.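 Method: cells in 96-well plates; compound added at one concentration; 48 h incubation; percent growth measured; values under 10 scored active.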 Unmarked numbers belong to inactive results. Active and inactive are the calls of the source.

Experiments:
Assay in all cases: NCI-60 one-dose screen, 48 h (100 = growth as untreated, 0 = no growth, -100 = all killed)
Conditions in all cases: 10 µM unless noted
T-47D breast = test system: T-47D breast
MDA-MB-435 melanoma = test system: MDA-MB-435 melanoma
SW-620 colon = test system: SW-620 colon
MCF7 breast = test system: MCF7 breast
HCT-116 colon = test system: HCT-116 colon
HCC-2998 colon = test system: HCC-2998 colon
KM12 colon = test system: KM12 colon

Compound | growth (T-47D breast) | growth (MDA-MB-435 melanoma) | growth (SW-620 colon) | growth (MCF7 breast) | growth (HCT-116 colon) | growth (HCC-2998 colon) | growth (KM12 colon)
C=C1C(=O)O[C@H]2[C@H]1CC/C(COC(=O)/C=C\C(=O)NCc1ccc(Cn3c(=O)sn(CCCI)c3=O)cc1)=C\CC[C@@]1(C)O[C@@H]21 | -48.3% (active) | -83.8% (active) | -76.3% (active) | -53.5% (active) | -48.8% (active) | -77.8% (active) | -77% (active)
O=c1cc(-c2ccc(OCc3ccccc3)cc2)oc2c(I)c(OCc3ccccc3)cc(OCc3ccccc3)c12 | 104% | 102% | 106% | 101% | 95.8% | 105% | 91.8%
Nc1ccc2c(S(=O)(=O)O)ccc(S(=O)(=O)O)c2c1 | 82.5% | 107% | 106% | 93.1% | 93.9% | 98.7% | 110%
CCn1c(Sc2nnc(NC(C)=O)s2)nc2c1c(=O)n(C)c(=O)n2C | 93% | 98.1% | 96.1% | 94.8% | 97% | 92% | 106%
Fc1ccc(Nc2ccc3cc(OCCCN4CCOCC4)ccc3n2)cc1F | 43.5% | 59.9% | 10% | 55.7% | 47.7% | 20% | 21.3%
CCOc1cc(N)ccc1C(=O)NCCCN(CC)CC | 101% | 106% | 101% | 96.4% | 98% | 95.9% | 106%
CCc1c(C(=O)N[C@@H]2c3cc(Cl)ccc3CC[C@@H]2O)[nH]c(C)c1C(C)=O | 70.4% | 97.4% | 90.1% | 85.3% | 51% | 95.4% | 71.6%
CCNCCNc1cc(-c2cccc(C(F)(F)F)c2)c(C#N)c2nc3ccccc3n12 | -72.4% (active) | -93.3% (active) | -67.3% (active) | -70% (active) | -93.9% (active) | -80.9% (active) | -75.6% (active)
O=S(=O)(NCCNc1cc(-c2c(-c3cccc(O)c3)nc3sccn23)ccn1)c1ccc(Cl)cc1 | 26% | 24.8% | 89.2% | 47.8% | 57.4% | 102% | 59.6%
COc1ccc(O)c(-c2cc(-c3ccccc3)c(C#N)c(=O)[nH]2)c1 | 79.3% | 102% | 105% | 87.5% | 89.7% | 99.8% | 90.8%
CCOc1ccc(S(=O)(=O)c2ccc(C)cc2)c2c1no[n+]2[O-] | 56.4% | 91.4% | 100% | 83.1% | 80.4% | 100% | 93.6%
Cc1cc(=O)c2cc3nc(-c4cccnc4)oc3c(Br)c2o1 | 201% | 107% | 99.5% | 94.9% | 99.9% | 106% | 109%
COc1ccc(C2CC(c3ccccc3)=NN2c2nc(C)c(C(C)=O)s2)cc1 (stereo not given) | 99.7% | 103% | 96.1% | 94.7% | 97.3% | 107% | 102%
Cc1nc(Nc2ccc(NC(=S)Nc3ccccc3)cc2)nc2nc(SCc3ccccc3)[nH]c(=O)c12 | 88.5% | 109% | 108% | 87.3% | 112% | 111% | 107%
CC(=O)Nc1cccc(C2=CC(c3ccc(C)cc3)n3ncnc3N2)c1 (stereo not given) | 87.5% | 112% | 102% | 96.9% | 103% | 112% | 97.2%
Nc1c(C(=O)Nc2ccccc2)sc2nc3c(cc12)CCCCCC3 | 38.2% | -17% (active) | 27.5% | 12.1% | 2.39% (active) | 13.4% | 15.8%
CC/C=C/[C@@H]1C=C[C@@H]2CCC[C@H]2[C@@H]1CC[C@H](O)[C@H](C)N | -45.4% (active) | -89.3% (active) | -67.2% (active) | -85.8% (active) | -76.2% (active) | -88.6% (active) | -85.1% (active)

Compound | growth (T-47D breast) | growth (MDA-MB-435 melanoma) | growth (SW-620 colon) | growth (MCF7 breast) | growth (HCT-116 colon) | growth (HCC-2998 colon) | growth (KM12 colon)
CC(=O)C(C(C)=O)c1nc2sc3cc(Cl)ccc3n2c(=N)c1C#N | 75.8% | 111% | 95.9% | 57.9% | 87.5% | 106% | 82.4%
CCOC(=O)C(=CNc1ccccc1[N+](=O)[O-])C(=O)OCC | 90% | 111% | 99.5% | 92.9% | 100% | 96.1% | 106%
C=C(Cl)COC(=O)C(C)(C)O | 99.1% | 104% | 107% | 93.3% | 99.4% | 102% | 102%
Cc1cc(-c2ccc(N(C)C)cc2)c2sc(=O)[nH]c2n1 | 67.6% | 4.12% (active) | 38.3% | 28.4% | 50.1% | 77.5% | 39%
CC(C)OCCCNCC(=O)Nc1ccc(S(=O)(=O)c2ccc(NC(=O)CNCCCOC(C)C)cc2)cc1 | 103% | 101% | 87.6% | 85.8% | 81.3% | 73.8% | 99.8%
CN(C)c1ccc(-c2cc(-c3ccc(Nc4nc(Nc5ccccc5)nc(Nc5ccc(Cl)cc5)n4)cc3)nc(N)n2)cc1 | 29.3% | 49.2% | 67.9% | 19.1% | 7.76% (active) | -8.31% (active) | 36.6%
NS(=O)(=O)c1cnccc1-n1ccc(=O)c(S(N)(=O)=O)c1 | 84.5% | 91.7% | 97% | 88.8% | 92.5% | 104% | 93.3%
Cc1ccc2c(n1)C(=O)C(Oc1ccc(F)cc1)=CC2=O | 40% | 101% | 84.7% | 81.1% | 90.8% | 108% | 101%
C=C1C(=O)O[C@H]2[C@H]1CC/C(COC(=O)/C=C\C(=O)NCc1ccc(Cn3c(=O)sn(-c4ccc(Cl)cc4)c3=O)cc1)=C\CC[C@@]1(C)O[C@@H]21 | -44.1% (active) | -80.3% (active) | -65.7% (active) | -52% (active) | -66% (active) | -76.8% (active) | -72.7% (active)
O=C(O)c1ccccc1C(=O)Nc1ccc(Cl)cc1 | 87.2% | 85.7% | 93% | 103% | 96.3% | 92.6% | 85.8%
COc1ccc(N=c2nc3sc4cc(Cl)ccc4n3c(N)c2C#N)cc1 | 73.7% | 99.6% | 81.1% | 61.2% | 93.7% | 95.5% | 24.7%
CC(C)OC(=O)NNC(=O)c1ccncc1 | 106% | 109% | 98.2% | 88% | 97.5% | 119% | 115%
CCCCCCCCN(CCCCCCCC)C(=N)c1ccnc2ccccc12 | -62.9% (active) | -82.3% (active) | -68.1% (active) | -74.6% (active) | -92.3% (active) | -84.1% (active) | -82.7% (active)
CO/C(=C1/NC(=O)C(Cc2ccc(O)c(Br)c2)N(C)C(=O)C(C)NC(=O)CCC/C=C(\C)CCC(C)OC1=O)c1ccccc1 (stereo not given) | -0.228% (active) | 3.86% (active) | 18.2% | -17.5% (active) | 8.19% (active) | -36.6% (active) | 26.9%
O=c1[nH]nc(-c2ccc(Cl)cc2)cc1Cc1ccccc1 | 84.1% | 106% | 105% | 92.2% | 93% | 113% | 102%
Cc1cc(NS(=O)(=O)c2ccccc2)c(OS(=O)(=O)c2ccccc2)cc1C | 109% | 122% |  | 93.7% | 96.1% | 106% | 107%
